HER2 expr 66K = inhibitors of Her2 protein expression, primary screen, SKBR-3 cells, AlphaScreen, 66K library. SKBR-3 HER2 protein level, 18-24 h; active compounds read low. HER2 level % of control, % at 10 µM. hit rate 0.69% among 65,000;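 active = HER2 level under 5% of the carrier-only control; inconclusive = no clear call, values can overlap the other calls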;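 note: lower value means stronger loss of Her2 protein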
mHtt clearance = clearance of mutant huntingtin inclusions, primary screen, imaging, HeLa Exon1htt(103Q)mCFP, confocal imaging; aggregate imaging; zero = plate's median compound well; inhibition, % at 1.5 µM; hit rate 0.42% among 47,000;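 active = inhibition of aggregate fluorescence above about 70%, also judged a hit by eye on the cell image, limit read from the data, passing the limit was not always enough; inconclusive = no rule stated for this call; inactive = not judged a hit on image review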;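 note: cells exposed to compound for three days before fixation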
SK-BR-3 tox 24h = SK-BR-3 proliferation inhibitors, primary screen, cell-based, human, 24 h. SK-BR-3 viability, CellTiter-Glo ATP luminescence; active compounds read low. hit rate 0.47% among 41,000. viability, % at 10 µM;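 active = viability at or below the median of all test compounds minus 3 SD, in both replicates if run twice, cut at about 45% in these data; inconclusive = duplicate replicates that disagree with each other; inactive = viability above that cutoff in every replicate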
Hits are given with their value; - = inactive; ? = inconclusive; . = not tested or not shown. Sampled rows, rich in hits. Any-hit rate of the full collection: about 0.97%.

SMILES | HER2 expr 66K | mHtt clearance | SK-BR-3 tox 24h
Nc1nc2n(n1)C(c1cccs1)CC(c1ccc(Br)cc1)N2 (configuration not stated) | -20 | . | -
Cc1ccc(CNC(=O)c2cc3c(-c4ccc(Cl)cc4)nn(C)c3s2)o1 | -17 | - | .
Cc1ccc(C2CC(C(F)F)n3ncc(C(=O)Nc4cnn(Cc5ccccc5C)c4)c3N2)cc1 (configuration not stated) | - | . | 32
CN1C(=O)CSc2ccc(NC(=O)NCCC3=CCCCC3)cc21 | - | . | .
CCOC(=O)C(C(=O)OCC)c1cc(Br)c2noc3c2c1C(=O)c1ccccc1-3 | -5.2 | - | 26
Cc1ccc2nsnc2c1S(=O)(=O)N1CCN(C(=O)C2CCCO2)CC1 (configuration not stated) | - | . | 37
CC1CC(C)CN(C(=O)CCCn2c(=S)[nH]c3ccccc3c2=O)C1 (configuration not stated) | - | - | .
COCc1nnc(NC(=O)c2ccc(NC(C)=O)cc2)s1 | - | 84 | .
O=C(CSc1nnc(-c2cccs2)o1)OC1CCCCC1 | - | . | -
COC(=O)c1sc(S(=O)(=O)N2CCCCC2)c(C(=O)OC)c1C | - | . | -
CCC(=O)N1c2ccc(S(=O)(=O)CCC(=O)N3CCn4c3nc3ccccc34)cc2CC1C (configuration not stated) | -15 | . | .
CS(=O)(=O)c1ccc(Cl)c(NC(=O)COC(=O)CNC(=O)c2ccc(Br)o2)c1 | -22 | - | .
CC(=O)NC(Cc1c[nH]c2ccccc12)C(=O)OCC(=O)Nc1cc(C)on1 (configuration not stated) | - | - | .
Cn1nc(C(=O)Nc2cccc(C(F)(F)F)c2)c2ccccc2c1=O | . | - | .
COc1ccc(OC)c(S(=O)(=O)Nc2ccc(C(N)=O)cc2)c1 | - | - | -
Cc1nn(C)c(C)c1NC(=O)CCCSc1nc(-c2ccco2)cc(C(F)(F)F)n1 | . | - | .
O=C(COc1ccc(F)cc1)NCC1CCCO1 (configuration not stated) | - | 71 | -
O=C(c1ccco1)N1CCN(CC(O)Cn2c3ccccc3c3ccccc32)CC1 (configuration not stated) | - | . | .
CC(=O)OCCNc1cc(N2CCN(C)CC2)c2noc3c2c1C(=O)c1ccccc1-3 | - | . | .
Oc1ccc2ccccc2c1/C=N/c1nccs1 | . | - | .
COc1ccccc1-n1cc(C(=O)NCC(=O)N2CCN(c3ccccc3)CC2)c2ccccc2c1=O | - | - | .
CCOC(=O)N1CCN(C(=O)CSc2ccccc2)CC1 | - | - | .
O=C(CSc1oc(-c2ccccc2)nc1S(=O)(=O)c1ccc(F)cc1)NCC1CCCO1 (configuration not stated) | -21 | - | -
CN1CCN(CCCNc2nc3ccccc3c3nc(-c4ccccc4)nn23)CC1 | -10 | . | .
Oc1c(C(c2ccco2)N2CCN(C(c3ccccc3)c3ccccc3)CC2)sc2ncnn12 (configuration not stated) | - | . | .
SMILES | HER2 expr 66K | mHtt clearance | SK-BR-3 tox 24h
C=CCSC1=N/C(=C\C=C\c2ccco2)C(=O)S1 | 2.1 | - | .
CCOC(=O)Cn1nnnc1CN(Cc1ccc(OC)cc1)Cc1cc2cc(C)ccc2[nH]c1=O | - | - | 39
CCOC(=O)Cn1nnnc1CN(Cc1ccc(OC)cc1)Cc1cc2cc(CC)ccc2[nH]c1=O | - | . | -
CC(C)C(=O)Nc1nnn(C)n1 | - | - | -
CCN1CCc2c(sc(N)c2C#N)C1 | - | - | -
N#Cc1c(N)sc(=S)c2c1CCN(Cc1ccccc1)C2 | 0.0 | . | .
c1cncc(-c2nnc(-c3cccnc3)nn2)c1 | - | - | 35
CCOCCn1c(=O)c2c(nc3n2CCN3c2ccc(CC)cc2)n(C)c1=O | - | . | .
CCOc1nc(C#N)nc(N2CCCCC2)n1 | - | . | 39
COC(=O)NCc1cc2cc(Cl)ccc2[nH]1 | - | . | -
COCc1[nH]nc2c1C(c1ccc(OC)c(OC)c1)C(C#N)=C(N)O2 (configuration not stated) | - | - | -
O=C1CCCC2=C1C(c1ccsc1)CC(=O)N2c1ccccc1 (configuration not stated) | - | - | .
COc1ccc(Cn2c(-c3ccc(OC)cc3)nc3ccccc32)cc1 | . | - | .
Cc1sc2ncnc(SCc3ccco3)c2c1C | - | - | .
COC(=O)c1cc(-c2ccccc2)sc1NC(=O)c1cc(C)on1 | - | . | -
CN(CC(=O)Nc1ccccc1Cl)C(=O)COC(=O)CNC(=O)c1ccc(Br)o1 | - | - | .
Cc1ccc(C2C3=C(CC(C)(C)CC3=O)N(CCN3CCOCC3)C3=C2C(=O)CC(C)(C)C3)cc1 | - | - | -
O=C1CCn2nc(-c3ccc(Cl)cc3)cc2N1 | - | . | .
COc1ccc(C2CC(c3ccc(Br)cc3)Nc3nc(N)nn32)cc1 (configuration not stated) | - | . | -
O=C(NCCC1=CCCCC1)C1CCN(S(=O)(=O)c2cccc3nsnc23)CC1 | - | - | .
CCOC(=O)c1ccccc1NC(=O)Cn1cnc2c(cnn2-c2ccccc2)c1=O | - | - | .
CCCn1c2c(c(O)c(C(=O)NC)c1=O)CCCC2 | - | - | -
